Screens: PubChem BioAssay, National Center for Advancing Translational Sciences (NCATS)
Rows were chosen to be rich in hits. Some 1.7% of all compounds tested hit in one or more screens of this group.
pAkt inh: Akt phosphorylation inhibition; Neuro2A IGF-stimulated pAkt S473 HTRF, 20 min; hits give low values; activity change, % for hits at 50 µM; 360,000 tested, 0.32% active; AID 651550; in the data active = activity change below about -80%; inconclusive = mostly about -51% to -80%
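Neuro2A cells in DMEM with 0.5% FBS, overnight at 37 deg C, given compound at single 50 µM final, then IGF (6 nM final) for 20 min at 37 deg C. Lysed; phospho-Akt Ser473 by HTRF after 24 h, 665/615 ratio.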
RXFP1 antagonist: antagonists of human relaxin receptor RXFP1; Q9HBX9; HEK293-RXFP1, relaxin-stimulated cAMP HTRF, 30 min; hits give low values; activity change, negative = inhibition, % at 57.5 µM; 350,000 tested, 0.59% active;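 active = activity change of -60% or lower, but not beyond a set lower limit; inconclusive = change between -60% and -40%, or beyond the set limit; inactive = change above -40%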
Target sequence (Q9HBX9 whole entry, looked up): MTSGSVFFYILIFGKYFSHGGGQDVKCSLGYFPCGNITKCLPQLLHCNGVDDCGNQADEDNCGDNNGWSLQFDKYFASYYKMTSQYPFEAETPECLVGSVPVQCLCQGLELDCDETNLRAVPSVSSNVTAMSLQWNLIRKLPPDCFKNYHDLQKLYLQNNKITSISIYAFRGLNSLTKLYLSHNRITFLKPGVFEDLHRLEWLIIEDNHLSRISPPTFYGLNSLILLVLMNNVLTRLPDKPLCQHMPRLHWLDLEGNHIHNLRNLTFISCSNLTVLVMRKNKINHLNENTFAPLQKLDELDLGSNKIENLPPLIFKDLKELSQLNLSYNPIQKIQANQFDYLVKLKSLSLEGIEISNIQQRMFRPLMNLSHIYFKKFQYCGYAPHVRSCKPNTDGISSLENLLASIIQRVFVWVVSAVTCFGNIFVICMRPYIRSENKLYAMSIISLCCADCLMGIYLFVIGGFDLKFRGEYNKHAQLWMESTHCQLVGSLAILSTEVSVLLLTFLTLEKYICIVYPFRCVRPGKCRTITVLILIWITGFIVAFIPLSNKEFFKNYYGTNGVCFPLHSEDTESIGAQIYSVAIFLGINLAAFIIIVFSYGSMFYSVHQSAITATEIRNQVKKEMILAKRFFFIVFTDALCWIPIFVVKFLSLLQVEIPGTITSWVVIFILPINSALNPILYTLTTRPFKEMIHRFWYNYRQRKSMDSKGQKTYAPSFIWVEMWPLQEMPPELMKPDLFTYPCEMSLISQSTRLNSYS
KCNH2 3.1 block: KCNH2 3.1 (human) potassium channel inhibition; U2OS KCNH2 3.1, thallium flux FluxOr; hits give low values; activity change, % (tested at about 1.8 µM); 340,000 tested, 0.95% active; AID 720553;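 active = maximum activity change below -70%; inconclusive = maximum activity change from -70% to -50%; inactive = maximum activity change above -50%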;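 note: thallium influx rate constant from kinetic fluorescence after stimulation buffer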
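Channel expression came from 3.1 mutant virus (1.77 x 10^8 /mL) applied to suspended U2OS cells for 4 h. Flux was tracked with FluxOr dye plus Red40 quencher, and kinetic rate constants normalized to controls.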
RXFP1 ag: agonists of human relaxin receptor RXFP1; Q9HBX9; HEK293T-RXFP1 cAMP TR-FRET, 30 min; response scale: percent of porcine relaxin response, buffer zero; Potency, µM (top dose mostly 57.5 µM), without a hit: at the top dose activation, usual class: activators; 370,000 tested, 0.3% active; AID 2676; active = well fitted activation curve with a large enough effect; inconclusive = small, poorly fitted or top-dose-only effect; note: potency is the fitted concentration of half-maximal effect; nearly all actives have a fitted effect of over 60% in size
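HEK293T cells stably expressing RXFP1 were pretreated with the PDE4 inhibitor Ro 20174, exposed to compounds for 30 min at 37C, lysed, and cAMP was read by TR-FRET. Data normalized to buffer (basal) and 29 nM porcine relaxin (100%).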
KCNH2 WT inh: KCNH2 (human, wildtype) channel inhibition; 340,000 tested, 0.37% active; U2OS, BacMam KCNH2, thallium flux FluxOr; hits give low values; activity change, % at 1.84 µM; AID 720551; Q12809;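 active = maximum activity change below -70%; inconclusive = maximum activity change between -70% and -50%; inactive = maximum activity change above -50%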
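U2OS cells were transduced with wild-type KCNH2 virus (2.03 x 10^8 / mL) for 4 h at room temperature, then cultured overnight at 37 C. Thallium flux was read with FluxOr dye. Rate constants were normalized to DMSO controls.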
* hit, by the source's call. % is set by controls: 0 for no effect and ±100 for the full control effect.

Results for Cc1c(Cl)cccc1NC(=O)CNS(=O)(=O)c1cccs1 ?
RXFP1 ag: 1.0%

How did CCS(=O)(=O)c1ncc(Cl)c(C(=O)Nc2ccccc2)n1 do in these assays?
RXFP1 antagonist: -87.6*; RXFP1 ag: -0.2%

Results for O=C(Cc1ccccc1)Nc1cccc(N2C(=O)C=CC2=O)c1 ?
pAkt inh: inactive; RXFP1 antagonist: -119.3*; KCNH2 3.1 block: -13.5; RXFP1 ag: 3.0%; KCNH2 WT inh: -2.2

Results for COc1cc(C(=O)N(C)CC2CCN(CCc3cccc(C(F)(F)F)c3)CC2)ccc1C ?
pAkt inh: inactive; RXFP1 antagonist: -12.6; KCNH2 3.1 block: -71.9*; RXFP1 ag: -0.4%; KCNH2 WT inh: -1.5

What do the screens show for `CCCc1cc(=O)oc2cc(OCc3ccc(OC)cc3)c(Cl)cc12`?
pAkt inh: inactive; RXFP1 antagonist: 3.0; KCNH2 3.1 block: -73.8*; RXFP1 ag: -0.9%; KCNH2 WT inh: -17.9

Results for O=C(c1ccc2c(c1)OCO2)N1CCN(S(=O)(=O)N2CCCCC2)CC1 ?
pAkt inh: inactive; RXFP1 antagonist: 7.1; KCNH2 3.1 block: -3.9; RXFP1 ag: -3.5%; KCNH2 WT inh: -1.1

What do the screens show for `CC(=O)Nc1c(Br)cc2c(c1Br)Cc1cc(Br)ccc1-2`?
pAkt inh: inactive; RXFP1 antagonist: -28.8; KCNH2 3.1 block: 3.4; KCNH2 WT inh: 3.0

How did CCCCn1nc(C(=O)N(C)Cc2nc3ccccc3c(=O)[nH]2)c2ccccc2c1=O do in these assays?
pAkt inh: inactive; RXFP1 antagonist: 1.1; KCNH2 3.1 block: -74.7*; KCNH2 WT inh: -42.7

How did C/C(Cn1cnc([N+](=O)[O-])n1)=N\NC(=O)c1cccc(F)c1 do in these assays?
pAkt inh: inactive; RXFP1 antagonist: 6.6; KCNH2 3.1 block: 5.0; RXFP1 ag: -4.2%; KCNH2 WT inh: 5.7

What do the screens show for `CCN(CC(=O)Nc1ccc(OC)cc1)C(=O)c1oc2c(Cl)cccc2c1C`?
pAkt inh: inactive; RXFP1 antagonist: -99.8*; KCNH2 3.1 block: -6.6; RXFP1 ag: 0.0%; KCNH2 WT inh: -1.7

Results for O=C(NC1CCCC1)C(c1ccncc1)N(Cc1ccccc1)C(=O)c1ccc(-c2ccccc2)[nH]1 (stereo not drawn) ?
pAkt inh: inactive; RXFP1 antagonist: -4.5; KCNH2 3.1 block: -11.3; RXFP1 ag: -0.8%; KCNH2 WT inh: -1.7

How did CC1CC(C)CN(S(=O)(=O)c2ccc(NC(=O)CN3CCCCCC3)cc2)C1 (stereo not drawn) do in these assays?
pAkt inh: inactive; RXFP1 antagonist: -12.1; KCNH2 3.1 block: -23.6; RXFP1 ag: 1.2%; KCNH2 WT inh: 3.7

How did O=C(c1ccc(S(=O)(=O)N2CCCCC2)cc1)N1CCCc2ccccc21 do in these assays?
pAkt inh: -107.5%*; RXFP1 antagonist: -6.5; KCNH2 3.1 block: -11.1; RXFP1 ag: -0.1%; KCNH2 WT inh: -3.0

How did COc1ccc(C[C@H]2CN3C(=NC[C@@H]3Cc3ccccc3)N2CCNC(=O)CCC2CCCCC2)cc1 do in these assays?
pAkt inh: inactive; KCNH2 3.1 block: inconclusive; RXFP1 ag: 1.6%; KCNH2 WT inh: -144.5*

Results for O=C(/C=C/c1ccc2c(c1)OCO2)Nc1nncs1 ?
pAkt inh: inactive; RXFP1 antagonist: 5.8; KCNH2 3.1 block: -16.0; RXFP1 ag: 12.9%; KCNH2 WT inh: -6.6

Results for C=C1CSc2nc(=O)c3c4c(sc3n21)CCC4 ?
pAkt inh: -115.0%*; RXFP1 antagonist: -4.3; KCNH2 3.1 block: 0.1; RXFP1 ag: 11.1%; KCNH2 WT inh: -1.1

Results for CCOc1ccc(-n2c(-c3ccc(OC)cc3)c[n+]3c2CCCCC3)cc1 ?
pAkt inh: inactive; RXFP1 antagonist: -20.4; KCNH2 3.1 block: -32.4; RXFP1 ag: -0.5%; KCNH2 WT inh: -19.6

How did O=C(NCc1ccc2c(c1)OCO2)Nc1ccc(F)cc1 do in these assays?
pAkt inh: inactive; RXFP1 antagonist: -6.5; KCNH2 3.1 block: -15.9; RXFP1 ag: -0.5%; KCNH2 WT inh: -32.9

What do the screens show for `COc1ccc2[nH]c3c(=O)n(CCCC(=O)NC4CCC(C)CC4)c(=S)[nH]c3c2c1` (stereo not drawn)?
RXFP1 antagonist: -35.4; KCNH2 3.1 block: -21.4; RXFP1 ag: 3.2%; KCNH2 WT inh: 4.8

How did CC(=O)Nc1ccc(NC(=O)C2CC(=O)N(Cc3ccco3)C2)cc1 (stereo not drawn) do in these assays?
pAkt inh: inactive; RXFP1 antagonist: -5.1; KCNH2 3.1 block: 8.0; RXFP1 ag: 1.3%; KCNH2 WT inh: -1.0

Results for CCOc1cc(C2CC(=O)NC3=C2C(=O)C(C(=O)OC)C(C)C3)cc(Br)c1O (stereo not drawn) ?
pAkt inh: inactive; RXFP1 antagonist: -21.4; KCNH2 3.1 block: 3.8; RXFP1 ag: 3.3%; KCNH2 WT inh: 1.0

Results for Cc1oc2c(c1C(=O)c1ccccc1)C(=O)C(=O)c1ccccc1-2 ?
pAkt inh: inconclusive; RXFP1 antagonist: -65.5*; KCNH2 3.1 block: -14.4; RXFP1 ag: 2.0%; KCNH2 WT inh: -14.3

What do the screens show for `COc1ccccc1C1C(C(N)=O)=C(C)Nc2nc(-c3ccccc3Cl)nn21` (stereo not drawn)?
pAkt inh: inactive; RXFP1 antagonist: -4.0; KCNH2 3.1 block: -0.9; RXFP1 ag: -1.9%; KCNH2 WT inh: 3.2

What do the screens show for `CC(Sc1nc2ccc(C(=O)c3ccccc3)cc2[nH]1)C(=O)O` (stereo not drawn)?
pAkt inh: inactive; RXFP1 antagonist: 3.3; KCNH2 3.1 block: -5.7; RXFP1 ag: -0.2%; KCNH2 WT inh: -5.3

How did c1cncc(CNC2CCCc3ccccc32)c1 (stereo not drawn) do in these assays?
pAkt inh: inactive; RXFP1 antagonist: 4.7; KCNH2 3.1 block: -99.1*; RXFP1 ag: -0.6%; KCNH2 WT inh: -18.3

How did NC(=O)COC(=O)c1cccnc1Nc1ccccc1F do in these assays?
pAkt inh: inactive; RXFP1 antagonist: -20.2; KCNH2 3.1 block: -72.3*; RXFP1 ag: -0.2%; KCNH2 WT inh: 5.5

Results for CCCCOc1cccc(NC(=O)CSc2nnc(C)s2)c1 ?
RXFP1 antagonist: -15.3; RXFP1 ag: -2.4%

How did COc1c(C)cc(S(=O)(=O)N2CCOCC2)c(C)c1C do in these assays?
pAkt inh: inactive; RXFP1 antagonist: -4.8; KCNH2 3.1 block: -171.9*; RXFP1 ag: -1.0%; KCNH2 WT inh: -3.7

How did Cc1ccc(NC(=O)c2ccc(-n3cccn3)c([N+](=O)[O-])c2)cc1 do in these assays?
pAkt inh: inactive; RXFP1 antagonist: -8.4; KCNH2 3.1 block: 1.1; RXFP1 ag: 0.9%; KCNH2 WT inh: -6.8

Results for CC1(C)CCC(=O)N2CC[C@H]3C[C@H](OC(=O)Nc4ccccc4)C[C@@H]1[C@H]32 ?
pAkt inh: inactive; KCNH2 3.1 block: 5.8; RXFP1 ag: 0.1%; KCNH2 WT inh: -6.1
